Screening data (PubChem)
FBW7 act: FBW7 E3 ligase activators, primary screen, biochemical, AlphaScreen, human; normalized activity (activation), % at 26.1 µM; F-box/WD repeat-containing protein 7 (Homo sapiens), Q969H0; 650,000 tested, 0.13% active; AlphaScreen FBW7–phospho-cyclin E peptide binding, activator screen; in the data active means normalized activity above about 1.9%;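 further: purified mutant Fbw7 with reduced substrate affinity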
TEAD-YAP inh: TEAD-YAP interaction inhibition, primary screen, TEAD-YAP interaction inhibitor project, luminescence, HEK-TIYL cells; 640,000 tested, 1.4% active; AID 1259422, 2018; inhibition, % at 9.12 µM; TEAD-Gal4/YAP UAS-luciferase luminescence; in the data active means inhibition above about 32%
MITF primary: MITF inhibitors, primary screen, biochemical, AlphaScreen, human; AlphaScreen MITF homodimerization, bead proximity signal; Microphthalmia-associated transcription factor (Homo sapiens), O75030; 650,000 tested, 0.91% active; inhibition, % at 2.6 µM; AID 1259374, 2018; in the data active means inhibition above about 50%
Target sequence (O75030 whole entry, looked up): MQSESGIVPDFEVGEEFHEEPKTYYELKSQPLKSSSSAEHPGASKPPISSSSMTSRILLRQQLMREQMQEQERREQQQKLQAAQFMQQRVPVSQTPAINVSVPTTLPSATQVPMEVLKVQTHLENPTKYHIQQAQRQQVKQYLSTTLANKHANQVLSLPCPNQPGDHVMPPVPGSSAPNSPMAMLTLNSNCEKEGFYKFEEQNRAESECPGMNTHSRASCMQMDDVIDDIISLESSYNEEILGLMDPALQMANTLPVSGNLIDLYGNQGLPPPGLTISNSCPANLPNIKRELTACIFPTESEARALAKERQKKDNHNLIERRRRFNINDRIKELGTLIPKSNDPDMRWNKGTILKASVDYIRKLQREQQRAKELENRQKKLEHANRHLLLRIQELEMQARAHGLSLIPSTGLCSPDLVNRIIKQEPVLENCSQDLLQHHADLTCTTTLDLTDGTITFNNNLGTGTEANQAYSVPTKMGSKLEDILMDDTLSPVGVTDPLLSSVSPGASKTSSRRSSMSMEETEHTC
GPR151 ag: activators of human GPR151, primary screen, cell-based, PathHunter beta-arrestin, luminescence; G-protein coupled receptor 151 (Homo sapiens), Q8TDV0; activation, % at 11.2 µM; 650,000 tested, 1% active; PathHunter beta-arrestin GPR151 cells; AID 1508602, 2020; in the data active means activation above about 4.9%
Large screens that a line does not name were inactive. Compounds with a hit are over-represented: about 3.5% of the library has one in this group of screens.

CC1=NN(c2cccc(C(=O)O)c2)C(=O)/C1=C/c1ccc(C)o1	none
CC1=NOC(=O)/C1=C\c1cc(Br)c(O)c(Br)c1	MITF primary 67.8
COc1ccc(-n2c(C)ccc2C)cc1Cl	none
O=C(CNC(=O)c1ccccn1)N=Nc1c(O)[nH]c2ccc([N+](=O)[O-])cc12	none
COc1ccc2c(c1)CC(c1nc3cc(-c4ccnc5[nH]ccc45)c(F)cc3[nH]1)CO2 (centres undefined)	TEAD-YAP inh 50
CC(C)N(C(=O)Cn1c(SCC(=O)N2CCCCCC2)nc2ccccc21)C(C)C	none
COc1ccc(CCNC(=O)c2cccc(Nc3ccc(-n4ccnc4)cc3)n2)cc1	TEAD-YAP inh 49
c1ccc(-n2cnc3c(NCc4nc5ccccc5[nH]4)nc(Nc4ccc(-n5ccnc5)cc4)nc32)cc1	TEAD-YAP inh 57
CCC(C)N1CCN(S(=O)(=O)c2ccc([N+](=O)[O-])cc2)CC1 (centres undefined)	none
CN(C)c1ccc(/C=C(\C#N)c2ccccn2)cc1	TEAD-YAP inh 91
COc1cc(C2C(C(=O)Nc3cccc(F)c3)=C(C)NC3=C2C(=O)CCC3)ccc1O (centres undefined)	none
COc1cccc(C(=O)N2CCN(S(=O)(=O)c3ccc(F)cc3)CC2)c1	none
O=C(Nc1ccc2c(c1)CN(C(=O)Cn1cncn1)CC2)c1ccccc1Cl	TEAD-YAP inh 46.6
COc1ccc(O)c(/C=N/NC(=O)c2cncc(Br)c2)c1	TEAD-YAP inh 81
COc1ccc(CCNc2cc(N3CCN(CCO)CC3)ccc2[N+](=O)[O-])cc1OC	TEAD-YAP inh 64
COc1ccc(NC(=O)c2cc([N+](=O)[O-])ccc2Cl)cc1	TEAD-YAP inh 34
N/C(=N\NC(=O)c1ccccc1)c1cc2c(ccc3ccccc32)oc1=O	none
Cc1cc(Br)ccc1OCC(=O)Nc1cccc([N+](=O)[O-])c1	none
O=C(O)C1Nc2c(O)cc(Cl)c([N+](=O)[O-])c2C2C=CCC12 (centres undefined)	MITF primary 108
CC1(C)c2ssc(=S)c2-c2ccccc2N1C(=O)CN1C(=O)c2ccccc2C1=O	none
CCC(C)(C)c1ccc(OCCCC[n+]2cccc(C)c2)c(C(C)(C)CC)c1	TEAD-YAP inh 85.0
CCOC(=O)c1c(NC(=O)CSc2nnc(CNC(=O)c3cccc(OC)c3)n2CCc2ccccc2)sc2c1CCCCC2	none
c1ccc(OCCNc2nc(Nc3ccccn3)nc3c2ncn3-c2ccccc2)cc1	none
Cc1cccc(C(=O)Nc2cc(C)nn2-c2nc(C)cc(=O)[nH]2)c1	none
O=[N+]([O-])c1nn(-c2ccc(Cl)cc2)n(O)c1=Nc1ccccc1F	TEAD-YAP inh 38
CC(C)OC(=O)CSC1=C(C#N)C(c2ccccc2)CC(=O)N1 (centres undefined)	TEAD-YAP inh 62.1
CCOc1ccc(-c2cnc3ccccc3n2)cc1	TEAD-YAP inh 75
Cc1ncn(-c2ccc(Nc3ncc4cccc(-c5ccc(F)cc5)c4n3)cc2)n1	none
CCOC(=O)C1=C(C)NC(SC)=C(C#N)C1c1ccccc1 (centres undefined)	TEAD-YAP inh 47
CC1(Cc2ccc3c(c2)OCO3)C(=O)Nc2ccc(-c3cccnc3)cc21 (centres undefined)	TEAD-YAP inh 42.1
N#CC1=C(SCC(=O)Nc2cccc(Br)c2)NC(=O)CC1c1cccs1 (centres undefined)	none
O=[N+]([O-])c1cc(CN2CCN(c3cccc(C(F)(F)F)c3)CC2)c2cccnc2c1O	MITF primary 99.8
O=C(CSc1cnc2ccccc2n1)c1ccc(F)cc1	TEAD-YAP inh 49
COc1ccc(-c2cn3ccccc3n2)cc1F	TEAD-YAP inh 55
COc1cc(OC)cc(C(=O)NC(=S)Nc2cccc(C(C)=O)c2)c1	none
COc1cc(/C=C2/SC(=S)N(CCC(=O)O)C2=O)ccc1O	TEAD-YAP inh 32
O=C(c1cc(-c2ccncc2)nc2ccc(Cl)cc12)N1CCN(c2ccccn2)CC1	TEAD-YAP inh 40
Cc1[nH]nc2c1C(c1cc(Br)c(C)s1)C(C#N)=C(N)O2 (centres undefined)	TEAD-YAP inh 33
CC(=O)c1cccc(-c2cnc3c(NC(CO)C(C)C)nccn23)c1 (centres undefined)	none
N/C(CC(=O)NC1CCCCC1)=N\OCC(=O)NC(c1ccccc1)c1ccccc1	none
COc1cc(Nc2nc(Nc3ccc(-n4ccnc4)cc3)nc3c2ncn3-c2ccccc2)cc(OC)c1OC	TEAD-YAP inh 34
Cc1cc(-c2cccc3[nH]c(C(F)(F)F)nc23)nn1C(=O)c1cccnc1	TEAD-YAP inh 63
COc1ccccc1OCCOCCOc1ccccc1C	none
Cc1ncn(-c2ccc(Nc3ncc(Cl)c(-c4cnn(C)c4)n3)cc2)n1	TEAD-YAP inh 72
COc1cc(/C=N/NC(=O)c2cc(OC)c(OC)c(OC)c2)cc(OC)c1O	TEAD-YAP inh 56.5
CCCCC(=O)NC(c1ccc(C)cc1)c1ccc2cccnc2c1O (centres undefined)	TEAD-YAP inh 85
CCN(CC)c1ccc2c(C)c([N+](=O)[O-])c(=O)oc2c1	none
C=CCN1C(=O)C(=O)/C(=C(\O)c2ccc(OC)cc2)C1c1ccc(F)cc1 (centres undefined)	none
CCn1c(Sc2ccc([N+](=O)[O-])cc2C=O)nnc1-c1ccco1	TEAD-YAP inh 51
O=C(NN1C(=O)CSC1=S)C(=O)NN1C(=O)CSC1=S	MITF primary 64
CC(C)OCCCNC(=O)c1ccc(CN2CCc3ccccc3C2)cc1	FBW7 act 2.0
CCOC(=O)C1CCCN(Cc2ccc(OC)c(Br)c2)C1 (centres undefined)	none
O=C(NNc1ccc([N+](=O)[O-])cc1[N+](=O)[O-])c1ccccc1	TEAD-YAP inh 73.0
OCCNc1nc(N2CCCC2CO)nc2c1ncn2-c1ccccc1 (centres undefined)	TEAD-YAP inh 55
COc1ccc(N2C(=O)CC(SCCC(=O)Nc3ccc(C)c(Cl)c3)C2=O)cc1 (centres undefined)	none
COCc1cc(C)nc2sc(C(=O)c3ccccc3)c(N)c12	none
COc1cccc(NC(=S)NCc2cccn2C)c1	none
COc1ccc(-c2nc(CSCC(=O)O)c(C)o2)cc1	TEAD-YAP inh 82
C=CCNCCCOc1ccc(C(C)(C)C)cc1C	none
CCc1c(C)nc(NC2CCN(C(=O)C3(c4ccc(OC)cc4)CC3)CC2)[nH]c1=O	none
COc1ccc(Cl)cc1N(CC(=O)NCc1ccc(Cl)cc1)S(C)(=O)=O	none
CN1CCN(C(=O)c2ccc(NC(=O)Cn3nc(-c4ccccc4F)ccc3=O)cc2)CC1	none
CCOC(=O)C1(CCOC)CCN(CC2CC=CCC2)CC1 (centres undefined)	none
CCC(=O)Oc1c(Br)cc(C=O)cc1OC	none
CN1CCN(C(=O)c2ccc(-c3nc(N)c4ncn(-c5ccccc5)c4n3)cc2)CC1	none
COc1ccc(/C=N/Nc2ncnc(N)c2[N+](=O)[O-])cc1OC	none
CC1=C([N+](=O)[O-])CS(=O)(=O)/C1=C\c1ccccc1	none
Cc1ccccc1OCC(=O)Nc1ccccn1	TEAD-YAP inh 42
COc1cc(C2NC(=S)NC(C)=C2C(=O)Nc2ccccc2OC)ccc1O (centres undefined)	none
Cc1nc2cc(-c3cccc(F)c3)nn2c(C)c1CCC(=O)O	TEAD-YAP inh 42.9
O=C(CSc1nc2ccccc2c(=O)n1-c1ccc(F)cc1)c1ccc(Cl)cc1	none
Cc1cccc(Cn2c(SCCCO)nc3c2c(=O)[nH]c(=O)n3C)c1	none
N#CC1=C(SCC(=O)Nc2cc(Cl)cc(Cl)c2)NC(=O)CC1c1cccs1 (centres undefined)	TEAD-YAP inh 43.1
